By AC50 is commonly meant the midpoint of the concentration-response curve, whichever way the signal moves.

Inconclusive results are not listed. Active and inactive are the calls of the source. The calls were made as follows: active = hit-call score of the fitted dose curve at least 0.9, where 1 is the maximum; inconclusive = response in the unintended direction; inactive = score below 0.9.

Chain of hamster Adenylyl Cyclase, Adcy5 (gene 64532) (Q04400 whole entry, looked up): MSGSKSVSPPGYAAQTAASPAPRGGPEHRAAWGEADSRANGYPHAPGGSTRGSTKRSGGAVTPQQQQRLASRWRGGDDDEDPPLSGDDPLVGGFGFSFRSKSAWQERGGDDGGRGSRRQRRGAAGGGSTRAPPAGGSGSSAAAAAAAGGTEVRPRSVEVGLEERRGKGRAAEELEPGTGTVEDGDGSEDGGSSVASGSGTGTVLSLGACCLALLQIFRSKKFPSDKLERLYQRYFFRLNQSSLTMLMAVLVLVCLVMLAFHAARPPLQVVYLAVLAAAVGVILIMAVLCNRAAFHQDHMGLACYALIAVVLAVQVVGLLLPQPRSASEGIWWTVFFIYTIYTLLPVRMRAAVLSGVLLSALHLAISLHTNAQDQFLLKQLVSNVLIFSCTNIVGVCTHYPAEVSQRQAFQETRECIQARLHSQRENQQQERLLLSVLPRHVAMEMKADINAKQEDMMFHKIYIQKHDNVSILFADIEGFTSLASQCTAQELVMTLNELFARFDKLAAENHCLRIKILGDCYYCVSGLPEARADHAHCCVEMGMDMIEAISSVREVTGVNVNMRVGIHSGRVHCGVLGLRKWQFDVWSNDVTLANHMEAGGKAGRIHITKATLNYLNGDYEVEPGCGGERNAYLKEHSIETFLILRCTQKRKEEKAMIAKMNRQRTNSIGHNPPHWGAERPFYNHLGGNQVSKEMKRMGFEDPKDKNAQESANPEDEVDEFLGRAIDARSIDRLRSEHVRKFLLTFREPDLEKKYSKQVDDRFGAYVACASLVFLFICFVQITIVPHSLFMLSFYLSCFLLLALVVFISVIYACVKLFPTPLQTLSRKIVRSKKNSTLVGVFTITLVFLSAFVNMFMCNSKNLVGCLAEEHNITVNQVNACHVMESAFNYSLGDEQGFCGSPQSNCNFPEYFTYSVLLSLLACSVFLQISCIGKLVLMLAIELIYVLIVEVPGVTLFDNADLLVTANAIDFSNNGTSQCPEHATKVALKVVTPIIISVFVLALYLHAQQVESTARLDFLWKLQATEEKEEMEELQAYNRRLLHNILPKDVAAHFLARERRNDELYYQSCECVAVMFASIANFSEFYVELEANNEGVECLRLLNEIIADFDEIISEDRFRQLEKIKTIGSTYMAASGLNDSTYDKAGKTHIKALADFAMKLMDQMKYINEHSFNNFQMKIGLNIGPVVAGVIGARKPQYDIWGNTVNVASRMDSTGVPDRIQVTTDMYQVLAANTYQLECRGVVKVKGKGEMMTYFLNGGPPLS

In this assay the target is hamster Adenylyl Cyclase, Adcy5 (gene 64532) (UniProt Q04400). The assay is described as follows: ERF_FR_ENZ_rACFSK_Antagonist: Eurofins (ERF) Enzymatic LeadHunter Assay for hamster Adenylyl Cyclase Antagonism. The protocol:
ERF_FR_ENZ_rACFSK_Antagonist is a biochemical, single-readout assay that uses extracted gene-proteins in a cell-free assay. Measurements were taken 0.16 hour after chemical dosing in a 96-well plate. See Adenylyl Cyclase Hamster Enzymatic Antagonist Assay, Cerep.ERF_FR_ENZ_rACFSK_Antagonist is an assay component calculated from the ERF_FR_ENZ_rACFSK assay. It is designed to measure enzyme activity using a type of enzyme reporter as detected by fluorescence intensity with HTRF technology.Data from the assay component ERF_FR_ENZ_rACFSK_Antagonist was analyzed at the assay endpoint, ERF_FR_ENZ_rACFSK_Antagonist, in the positive analysis fitting direction relative to DMSO as the negative control and baseline of activity. Using a type of enzyme reporter, loss-of-signal activity can be used to understand changes in binding as they relate to gene ADCY5. To generalize the intended target to other relatable targets, this assay endpoint is annotated to the gpcr intended target family, where the subfamily is adenylyl cyclase.
Hamster cells are incubated for 10 minutes at room temprature. Test Sample Requirements: Minimum for 1) Screen: 60 ul of 10 mM stock -OR- 1 mg (pre-weighed) for 10 uM final testing. 2) Dose Response: 90 ul of 10 mM stock -OR- 1 mg (pre-weighed) for a top concentration at 10 uM.
With `COc1cccc2c1C(=O)c1c(O)c3c(c(O)c1C2=O)C[C@@](O)(C(=O)CO)C[C@@H]3O[C@H]1C[C@H](N)[C@H](O)[C@H](C)O1`, the AC50 is 2600 nM (active). On to `COc1cc(CCC(=O)CC(=O)CCc2ccc(O)c(OC)c2)ccc1O`, for which the compound was classed as inactive. On the same count and under the same terms, next, `O=C(/C=C/c1ccc(O)cc1)CC(=O)/C=C/c1ccc(O)cc1`: “inactive”.

These data come from PubChem BioAssay AID2284141 (EPA ToxCast).
